This is an account of results in PubChem BioAssay.

Molecules are shown by their SMILES. Records with an inconclusive call do not appear. Calls of active or inactive are those of the source. Unless noted, no rule for the calls is given here.

A short description of experiment [1]: yeast TOR pathway RPL19A-GFP modulators, primary screen, cell-based, S. cerevisiae, multiplex flow cytometry (AID 1862; in the data active = percent of DMSO control GFP below about 86%;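 also: lower values mimic rapamycin by blocking the RPL19A rise seen in DMSO cells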). Conditions: S. cerevisiae RPL19A-GFP strain, flow cytometry fluorescence, 3 h; at 10 µM; stronger effect = lower value.
A short description of experiment [2]: modulators of MEP2-GFP levels in yeast, primary screen, S. cerevisiae, multiplex flow cytometry (AID 1867;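 active = GFP response, as percent of the DMSO control, above the screen-wide mean plus 3 SD, about 139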;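 also: median GFP channel fluorescence of barcode-gated MEP2-GFP cells measured by flow cytometry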). Conditions: S. cerevisiae MEP2-GFP strain, 3 h, at 10 µM, stronger effect = higher value. On the technique in general: A flow cytometer gives signals particle by particle.
The nature of experiment [3]: modulators of CIT2-GFP expression in yeast, primary screen, S. cerevisiae, GFP fusion, multiplex flow cytometry (AID 1870;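 active = percent response above a set limit, the screen-wide mean plus 3 SD, cut at about 130% in these data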;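 also: barcoded CIT2-GFP strain pooled with four other GFP strains with rapamycin as positive control; median GFP fluorescence per well over plate mean of DMSO wells so 100% = DMSO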). Conditions: 3 h, at 10 µM, stronger effect = higher value.
Experiment [4] is described as follows: modulators of LAP4-GFP expression in yeast, primary screen, S. cerevisiae, multiplex flow cytometry (AID 1873;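 active = GFP signal, as percent of the solvent control, above the screen mean plus 3 SD, about 149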). Conditions: 3 h, at 10 µM, stronger effect = higher value.
The nature of experiment [5]: modulators of AGP1-GFP expression in yeast TOR pathway, primary screen, cell-based, multiplex flow cytometry, S. cerevisiae (AID 1887;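 active = GFP signal above the screen-wide mean plus 3 SD, that is over about 124.5% of the solvent control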;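 also: AGP1-GFP fusion strain of S. cerevisiae within a five-strain barcoded multiplex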). As to conditions: 3 h, at 10 µM, stronger effect = higher value.
Experiment [6] in a line: inhibitors of CD8+ T cell-vesicle binding, pilot screen, LFA-1/ICAM-1 modulator project, MLPCN validation set, flow cytometry (AID 2523;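 active = response below a set limit, under 55% cells CD8-positive and vesicle-bound, and CD8 cells' 90th-percentile brightness under 279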;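 as to vesicle binding response: mean PE anti-B7-1 fluorescence of CD8+ cells relative to row control; 100% = QL9-loaded vesicles with DMSO vehicle in the same plate row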). Conditions: 2C mouse CD8+ T cells, at 7 µM, stronger effect = lower value; double positive events: measured here: CD8+/vesicle+ event percentage.
The target of experiment [7] is Integrin beta-1 (Homo sapiens) + Integrin alpha-4 (Homo sapiens) (UniProt P13612+P05556). In words: inhibition of HUTS-21 binding to VLA-4, pilot screen, VLA-4 allosteric modulator project, U937 cells, HUTS-21 mAb, flow cytometry, validation set (AID 2674;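 active = inhibition above 50%, about 3 SD of the validation set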;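 also: antibody binding induced by the VLA-4 ligand LDV present at three times its Kd; 0% = LDV ligand with antibody and no compound and 100% = antibody without LDV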). As to conditions: HUTS-21 LIBS mAb binding, at 6.7 µM, stronger effect = higher value.
A short description of experiment [8]: superoxide lowering in aged yeast cells, pilot screen, validation compound set (AID 2706;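 active = superoxide response below 65% of plate, a cut near 3 SD across the whole screen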;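 also: yeast exposed to compound for one week at 30 degrees C before staining; 100% = mean of all compound wells on the same plate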). Conditions: S. cerevisiae aging, superoxide DHE fluorescence; at 10 µM; stronger effect = lower value.
The target of experiment [9] is Beta-adrenergic receptor kinase 1 (Homo sapiens) (UniProt P25098). In words: GRK2 binders displacing RNA aptamer, biochemical, validation, human GRK2, bead flow cytometry (AID 488806;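 active = aptamer binding inhibition above 30%, about 3 SD of noise from non-fluorescent compounds; inactive = inhibition at or below 30%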). As to conditions: bead-bound GRK2, FAM-aptamer displacement, at 10 µM, stronger effect = higher value.
Chain of Beta-adrenergic receptor kinase 1 (Homo sapiens) (P25098 whole entry, looked up): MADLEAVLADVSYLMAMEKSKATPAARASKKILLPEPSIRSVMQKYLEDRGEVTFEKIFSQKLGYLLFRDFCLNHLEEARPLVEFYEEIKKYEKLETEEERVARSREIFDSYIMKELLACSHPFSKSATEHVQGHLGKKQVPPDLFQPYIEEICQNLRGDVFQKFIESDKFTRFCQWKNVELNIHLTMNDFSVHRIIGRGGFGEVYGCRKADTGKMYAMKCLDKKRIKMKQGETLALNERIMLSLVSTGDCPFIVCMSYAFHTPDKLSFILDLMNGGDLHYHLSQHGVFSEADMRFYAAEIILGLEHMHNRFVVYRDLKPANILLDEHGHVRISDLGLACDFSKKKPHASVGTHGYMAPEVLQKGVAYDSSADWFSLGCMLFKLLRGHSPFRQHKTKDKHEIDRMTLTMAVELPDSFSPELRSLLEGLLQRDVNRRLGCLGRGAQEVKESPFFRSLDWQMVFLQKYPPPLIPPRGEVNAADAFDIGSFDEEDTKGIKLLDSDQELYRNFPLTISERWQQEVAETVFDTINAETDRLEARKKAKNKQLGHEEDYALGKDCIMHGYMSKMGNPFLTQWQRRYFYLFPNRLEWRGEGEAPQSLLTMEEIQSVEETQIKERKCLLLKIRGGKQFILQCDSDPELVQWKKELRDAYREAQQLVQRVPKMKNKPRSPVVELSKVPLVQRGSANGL
In experiment [10] the target is Beta-2 adrenergic receptor (Homo sapiens) (UniProt P07550). The experiment can be described thus: beta2AR agonists driving receptor internalization, pilot screen, cell-based, FAP fluorogen, flow cytometry, validation set (AID 504459;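 active = percent response above 42, roughly 3 SD of non-fluorescent test compounds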;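 also: agonist-driven loss of surface beta2AR via internalization measured by FAP dye flow cytometry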). As to conditions: Am2.2-beta2AR cells, FAP surface receptor flow cytometry; at 10 µM; stronger effect = higher value.
Chain of Beta-2 adrenergic receptor (Homo sapiens) (P07550 whole entry, looked up): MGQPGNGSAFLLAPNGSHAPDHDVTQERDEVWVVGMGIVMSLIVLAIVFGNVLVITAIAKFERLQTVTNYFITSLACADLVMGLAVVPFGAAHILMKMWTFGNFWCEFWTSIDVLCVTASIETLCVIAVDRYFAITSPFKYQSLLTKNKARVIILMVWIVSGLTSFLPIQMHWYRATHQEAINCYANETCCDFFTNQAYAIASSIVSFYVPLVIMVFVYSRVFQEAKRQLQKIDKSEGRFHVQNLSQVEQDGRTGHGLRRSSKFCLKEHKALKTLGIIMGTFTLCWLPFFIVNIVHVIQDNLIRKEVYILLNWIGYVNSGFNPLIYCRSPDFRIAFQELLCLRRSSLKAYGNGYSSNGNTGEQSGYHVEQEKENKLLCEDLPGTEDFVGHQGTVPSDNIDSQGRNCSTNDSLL
The target of experiment [11] is AP-2 complex subunit beta (Homo sapiens) (UniProt P63010). In words: inhibitors of arrestin peptide binding to AP2, pilot screen, biochemical, validation set, GST-AP2 beads, flow cytometry (AID 504541;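 active = inhibition above 54%, about 3 SD of non-fluorescent compounds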;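 also: AP2 carries R879A mutation and is captured from E. coli lysate; bead-bound FITC arrestin peptide fluorescence measuring arrestin peptide binding to AP2; 0% = DMSO wells and 100% = excess unlabeled arrestin peptide control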). As to conditions: FITC arrestin peptide, at 10 µM, stronger effect = higher value.
Chain of AP-2 complex subunit beta (Homo sapiens) (P63010 whole entry, looked up, one chain of several): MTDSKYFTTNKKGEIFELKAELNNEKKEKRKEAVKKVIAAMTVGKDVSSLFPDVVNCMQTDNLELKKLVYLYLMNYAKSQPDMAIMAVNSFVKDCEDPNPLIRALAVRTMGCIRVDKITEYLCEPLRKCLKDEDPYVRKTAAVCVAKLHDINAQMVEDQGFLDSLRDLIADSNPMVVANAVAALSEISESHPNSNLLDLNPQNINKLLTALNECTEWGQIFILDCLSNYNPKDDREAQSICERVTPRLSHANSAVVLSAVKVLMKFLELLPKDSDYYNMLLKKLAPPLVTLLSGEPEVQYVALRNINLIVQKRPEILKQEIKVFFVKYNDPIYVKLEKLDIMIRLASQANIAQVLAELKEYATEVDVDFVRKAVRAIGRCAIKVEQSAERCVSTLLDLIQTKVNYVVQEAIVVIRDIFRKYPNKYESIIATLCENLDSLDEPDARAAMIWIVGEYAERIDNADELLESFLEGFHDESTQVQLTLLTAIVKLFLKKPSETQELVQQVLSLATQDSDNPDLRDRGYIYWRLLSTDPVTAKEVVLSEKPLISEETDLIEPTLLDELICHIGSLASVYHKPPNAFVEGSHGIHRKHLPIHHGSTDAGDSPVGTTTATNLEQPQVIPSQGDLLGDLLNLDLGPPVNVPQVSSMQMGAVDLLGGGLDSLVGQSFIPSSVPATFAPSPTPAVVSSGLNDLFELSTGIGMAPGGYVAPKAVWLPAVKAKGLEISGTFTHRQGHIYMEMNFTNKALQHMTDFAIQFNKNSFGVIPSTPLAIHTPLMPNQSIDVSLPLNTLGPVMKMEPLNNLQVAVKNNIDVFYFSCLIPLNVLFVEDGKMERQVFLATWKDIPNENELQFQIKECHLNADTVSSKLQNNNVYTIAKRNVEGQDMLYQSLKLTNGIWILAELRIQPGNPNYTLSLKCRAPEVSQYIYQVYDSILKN
A short description of experiment [12]: yeast V-ATPase proton transport modulators, S. cerevisiae, pHLuorin, HTS validation (AID 504600; in the data active = response above about 15%;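 also: plate controls were DMSO for no effect and reference compound for full effect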). As to conditions: S. cerevisiae pHLuorin cytosolic pH, at 10 µM, stronger effect = higher value.
The subject of experiment [13] is anti-desmoglein-3 scFv antibody binding to human DSG3. The experiment can be described thus: inhibitors of anti-DSG3 scFv binding to DSG3, pilot screen, biochemical, validation compound set, bead-based, flow cytometry (AID 588368;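 active = binding below the plate cutoff, the plate median minus 3 SD, with a reading above zero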;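 also: signal is the median channel fluorescence of bead-bound GFP antibody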). Conditions: Protein G beads, DSG3-Fc, scFv-GFP binding, at 10 µM, stronger effect = lower value.
Experiment [14] concerns Botulinum neurotoxin type F light chain protease (Clostridium botulinum). The experiment can be described thus: Botulinum neurotoxin type F light chain protease inhibition, multiplex microsphere flow cytometry, validation set (AID 588459). Conditions: multiplex microsphere protease substrate cleavage assay, at 10 µM, stronger effect = higher value.
For experiment [15], the target named is Botulinum neurotoxin type A (Clostridium botulinum) (UniProt P0DPI0). The experiment can be described thus: BoNT/A light chain protease inhibitors, biochemical, multiplex microsphere flow cytometry, validation set (AID 588460). As to conditions: at 10 µM, stronger effect = higher value.
Chain of Botulinum neurotoxin type A (Clostridium botulinum) (P0DPI0 whole entry, looked up): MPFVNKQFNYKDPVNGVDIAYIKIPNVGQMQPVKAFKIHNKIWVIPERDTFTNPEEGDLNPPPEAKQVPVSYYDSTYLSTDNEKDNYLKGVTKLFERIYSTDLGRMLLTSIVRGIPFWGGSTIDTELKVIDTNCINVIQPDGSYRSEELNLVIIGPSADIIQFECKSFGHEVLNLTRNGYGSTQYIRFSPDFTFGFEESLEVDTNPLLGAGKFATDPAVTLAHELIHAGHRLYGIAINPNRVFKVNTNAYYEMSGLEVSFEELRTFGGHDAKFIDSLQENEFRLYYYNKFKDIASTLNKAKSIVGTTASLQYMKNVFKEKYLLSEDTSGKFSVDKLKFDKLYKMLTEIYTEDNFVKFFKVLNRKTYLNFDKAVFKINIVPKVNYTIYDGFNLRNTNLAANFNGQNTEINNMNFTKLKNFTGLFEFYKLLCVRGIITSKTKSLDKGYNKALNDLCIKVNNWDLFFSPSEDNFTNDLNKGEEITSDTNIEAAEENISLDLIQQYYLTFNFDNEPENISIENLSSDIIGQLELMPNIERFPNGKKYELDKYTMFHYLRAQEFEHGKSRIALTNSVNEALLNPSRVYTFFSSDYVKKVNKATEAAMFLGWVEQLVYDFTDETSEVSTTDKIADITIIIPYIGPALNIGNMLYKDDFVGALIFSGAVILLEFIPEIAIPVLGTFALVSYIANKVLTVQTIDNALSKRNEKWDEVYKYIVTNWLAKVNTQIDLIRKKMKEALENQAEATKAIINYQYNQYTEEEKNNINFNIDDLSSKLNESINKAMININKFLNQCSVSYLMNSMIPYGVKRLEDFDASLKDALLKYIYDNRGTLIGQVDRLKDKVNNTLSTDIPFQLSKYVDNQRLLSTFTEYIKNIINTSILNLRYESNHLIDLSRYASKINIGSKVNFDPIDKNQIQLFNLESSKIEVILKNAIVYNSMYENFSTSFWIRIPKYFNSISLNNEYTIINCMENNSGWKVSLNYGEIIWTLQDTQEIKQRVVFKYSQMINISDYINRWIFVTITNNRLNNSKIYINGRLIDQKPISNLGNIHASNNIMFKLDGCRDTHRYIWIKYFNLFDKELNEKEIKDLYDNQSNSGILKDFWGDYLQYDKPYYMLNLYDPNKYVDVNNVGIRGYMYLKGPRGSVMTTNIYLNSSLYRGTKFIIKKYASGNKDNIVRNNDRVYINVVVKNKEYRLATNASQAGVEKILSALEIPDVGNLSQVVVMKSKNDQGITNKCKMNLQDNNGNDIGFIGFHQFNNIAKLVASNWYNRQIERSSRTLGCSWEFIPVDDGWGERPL
The target of experiment [16] is Lethal factor (Bacillus anthracis) (UniProt P15917). The experiment can be described thus: Lethal factor protease inhibitors, Bacillus anthracis, multiplex microsphere cleavage assay, validation set (AID 588461). Conditions: flow cytometry, at 10 µM, stronger effect = higher value.
Chain of Lethal factor (Bacillus anthracis) (P15917 whole entry, looked up): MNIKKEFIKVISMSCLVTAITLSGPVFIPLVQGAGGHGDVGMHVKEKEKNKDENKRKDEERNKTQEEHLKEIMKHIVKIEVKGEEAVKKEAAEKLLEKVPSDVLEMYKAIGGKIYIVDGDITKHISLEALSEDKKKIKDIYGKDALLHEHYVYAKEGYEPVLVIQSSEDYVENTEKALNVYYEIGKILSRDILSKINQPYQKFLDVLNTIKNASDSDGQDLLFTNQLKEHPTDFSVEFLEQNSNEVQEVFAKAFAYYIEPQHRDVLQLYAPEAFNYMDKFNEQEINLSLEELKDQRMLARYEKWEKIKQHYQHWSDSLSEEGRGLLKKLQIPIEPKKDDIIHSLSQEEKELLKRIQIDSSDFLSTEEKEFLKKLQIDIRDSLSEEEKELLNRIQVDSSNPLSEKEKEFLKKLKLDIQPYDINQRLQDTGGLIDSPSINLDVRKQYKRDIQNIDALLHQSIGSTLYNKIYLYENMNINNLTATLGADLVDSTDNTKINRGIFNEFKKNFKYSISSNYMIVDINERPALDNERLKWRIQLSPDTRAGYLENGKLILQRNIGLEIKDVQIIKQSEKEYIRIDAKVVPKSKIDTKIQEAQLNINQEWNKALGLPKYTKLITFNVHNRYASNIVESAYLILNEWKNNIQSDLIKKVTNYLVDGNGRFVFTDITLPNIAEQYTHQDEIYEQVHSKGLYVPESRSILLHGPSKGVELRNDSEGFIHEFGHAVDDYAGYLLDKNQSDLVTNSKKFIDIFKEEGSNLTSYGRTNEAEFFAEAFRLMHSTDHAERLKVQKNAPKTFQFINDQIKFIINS
Experiment [17] in a line: inhibitors of fungal efflux pumps CDR1, CDR2, MDR1, pilot screen, validation compound set, multiplex, phenotypic (AID 588506;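 active = efflux inhibition above 0.42, the validation set average plus 4 SD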;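 also: Nile Red retained in cells so higher fluorescence means more efflux inhibition; 0 = negative control wells and 1 = enniatin B 25 µM full block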). As to conditions: S. cerevisiae pump-expressing triplex, Nile Red efflux flow cytometry; at 10 µM; stronger effect = higher value.
In experiment [18] the target is ATP-binding cassette sub-family B member 6 (Homo sapiens) (UniProt Q9NP58). In words: ABCB6 transporter inhibitors, pilot screen, K562-ABCB6 cells, flow cytometry, validation set (AID 588550;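 active = inhibition above the screen-wide mean plus 3 SD, about 51%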;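 also: 0% = DMSO wells and 100% = benzethonium chloride 70 µM positive control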). Conditions: K562-ABCB6 porphyrin accumulation, 1 h, at 10 µM, stronger effect = higher value.
Chain of ATP-binding cassette sub-family B member 6 (Homo sapiens) (Q9NP58 whole entry, looked up): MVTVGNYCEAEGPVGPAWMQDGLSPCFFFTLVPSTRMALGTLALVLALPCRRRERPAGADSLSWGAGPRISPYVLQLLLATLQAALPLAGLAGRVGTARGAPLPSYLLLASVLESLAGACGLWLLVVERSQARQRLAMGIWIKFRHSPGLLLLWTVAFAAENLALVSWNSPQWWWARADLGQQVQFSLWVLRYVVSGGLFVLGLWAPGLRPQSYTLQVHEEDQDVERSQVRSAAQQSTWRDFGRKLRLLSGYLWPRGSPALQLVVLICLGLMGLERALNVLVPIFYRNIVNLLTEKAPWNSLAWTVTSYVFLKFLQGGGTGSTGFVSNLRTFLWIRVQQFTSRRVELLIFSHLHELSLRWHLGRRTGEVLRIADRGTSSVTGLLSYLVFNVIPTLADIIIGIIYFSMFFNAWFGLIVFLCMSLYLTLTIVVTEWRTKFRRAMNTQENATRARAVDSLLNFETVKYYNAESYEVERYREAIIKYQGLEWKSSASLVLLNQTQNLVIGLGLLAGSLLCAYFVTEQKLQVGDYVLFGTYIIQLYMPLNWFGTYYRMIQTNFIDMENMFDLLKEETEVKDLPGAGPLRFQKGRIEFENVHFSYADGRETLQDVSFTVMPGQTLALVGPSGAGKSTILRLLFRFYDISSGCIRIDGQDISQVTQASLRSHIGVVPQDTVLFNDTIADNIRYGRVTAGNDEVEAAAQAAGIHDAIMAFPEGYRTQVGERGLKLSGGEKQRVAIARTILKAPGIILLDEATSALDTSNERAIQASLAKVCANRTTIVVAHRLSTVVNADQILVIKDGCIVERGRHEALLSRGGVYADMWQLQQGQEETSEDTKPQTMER
The nature of experiment [19]: promoters of myeloid differentiation in arrested cells, primary screen, cell-based, GFP/MAC1 double positive, flow cytometry, validation set (AID 588685;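 active = differentiation response of at least 50%, scaled between solvent and reference control, from cells with both markers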;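 also: compound exposure lasts four days before antibody staining and flow analysis; 0% = DMSO wells and 100% = 5 µM fulvestrant positive control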). As to conditions: ER-HoxA9 marrow cells, stronger effect = higher value.

A word on the inhibition: it is the change of the read-out against control, counted positive when it falls.

For the compound `CN1CC[C@@]23CCCC[C@@H]2[C@@H]1Cc1ccc(O)cc13`, the percent of DMSO control GFP in experiment [1] was 99.4% (inactive). In addition, the GFP response vs DMSO was 110% (inactive) in experiment [2] and 98.6% (inactive) in experiment [4]. Moreover, in experiment [3], the percent response of DMSO control was 96.6% (inactive). Moreover, in experiment [5], the GFP response, % of DMSO was 100% (inactive). In experiment [6], this compound gave a double positive events of 60.4%. Besides, the vesicle binding response in [6] is 47.7% (inactive). Also, the inhibition in [7] is -0.45% (inactive); in [11], 9.83% (inactive); in experiment [14], -10% (inactive); in experiment [15] it was -1.6% (inactive); in experiment [16] it was -1.3% (inactive); in [18], 2% (inactive). Besides, the superoxide response (% of plate) in experiment [8] was 109% (inactive). For the same compound, in experiment [9], the aptamer binding inhibition is -1% (inactive). Also, the response in experiment [10] was 2.76% (inactive); in experiment [12], -1.79% (inactive). The binding (% of control) in experiment [13] was 92% (inactive). In addition, the efflux inhibition (fraction of control) in experiment [17] is -0.07 (inactive). Further, in experiment [19], the differentiation response was 3.18% (inactive).
Regarding `CC(=O)OC1C2CCC1C(N1CCCC1)CC2` (stereo not given), in experiment [1], the percent of DMSO control GFP is 98.7% (inactive). For the same compound, the GFP response vs DMSO in experiment [2] was 106% (inactive); in experiment [4] it was 104% (inactive). Also, in experiment [3], the percent response of DMSO control is 97.7% (inactive). The GFP response, % of DMSO in experiment [5] is 115% (inactive). The same compound registered a double positive events in experiment [6] of 67.3%. Also, the vesicle binding response in experiment [6] is 162% (inactive). The inhibition in experiment [7] was 9.1% (inactive); in experiment [11] it was -16% (inactive); in [14] it was -2.3% (inactive); in experiment [15], -0.8% (inactive); in [16] it was -5.2% (inactive); in [18], 3% (inactive). Besides, the superoxide response (% of plate) in [8] is 91.4% (inactive). Moreover, in experiment [9], the aptamer binding inhibition was 0% (inactive). The response in experiment [10] is -10.9% (inactive); in [12], -1.91% (inactive). In addition, in [13], the binding (% of control) was 103% (inactive). In addition, the efflux inhibition (fraction of control) in [17] is -0.04 (inactive). Also, the differentiation response in experiment [19] is -12.9% (inactive).
With `CC(C)C[C@H]1C(=O)N2CCCC2[C@]2(O)O[C@](NC(=O)[C@@H]3C=C4c5cccc6[nH]cc(c56)CC4N(C)C3)(C(C)C)C(=O)N12` (stereo not given in full), in experiment [1], the percent of DMSO control GFP was 93.5% (inactive). In addition, the GFP response vs DMSO is 116% (inactive) in [2] and 79.2% (inactive) in experiment [4]. Further, the percent response of DMSO control in experiment [3] was 96.6% (inactive). Further, the GFP response, % of DMSO in [5] was 96.6% (inactive). The double positive events in experiment [6] was 61.2%. The vesicle binding response in experiment [6] was 108% (inactive). Moreover, the inhibition in experiment [7] was -162% (inactive); in experiment [11] it was 4.91% (inactive); in experiment [14] it was -7% (inactive); in [15], -1.6% (inactive); in experiment [16] it was -34.6% (inactive); in experiment [18], 10% (inactive). The superoxide response (% of plate) in experiment [8] was 94.2% (inactive). Also, in experiment [9], the aptamer binding inhibition was 5% (inactive). The response in [10] is -35.9% (inactive); in experiment [12], 3.06% (inactive). In experiment [13], the binding (% of control) was 109% (inactive). For the same compound, the efflux inhibition (fraction of control) in experiment [17] is 0.41 (inactive). In addition, the differentiation response in experiment [19] was -6.55% (inactive).
Turning to `CN1C(=O)N(C)C(=O)C2(Cc3ccccc3N3CCOCC32)C1=O` (stereo not given), the percent of DMSO control GFP in experiment [1] was 101% (inactive). Moreover, the GFP response vs DMSO is 103% (inactive) in experiment [2] and 93.7% (inactive) in [4]. Moreover, the percent response of DMSO control in experiment [3] is 102% (inactive). Moreover, the GFP response, % of DMSO in [5] was 99.9% (inactive). The double positive events in experiment [6] came to 64.2%. Also, the vesicle binding response in experiment [6] was 3430% (inactive). The inhibition in [7] is 8.28% (inactive); in experiment [11], -5.91% (inactive); in experiment [14], 5% (inactive); in experiment [15], 0.6% (inactive); in [16], 1.1% (inactive); in experiment [18] it was 5% (inactive). The superoxide response (% of plate) in [8] is 109% (inactive). Moreover, the aptamer binding inhibition in experiment [9] is 0% (inactive). Besides, the response in experiment [10] was 4.14% (inactive); in experiment [12] it was 0.7% (inactive). Further, in experiment [13], the binding (% of control) is 102% (inactive). Also, the efflux inhibition (fraction of control) in experiment [17] was 0.62 (active). Also, in experiment [19], the differentiation response is 0% (inactive).
